From paper PMC9838217, “Structure of SALL4 zinc finger domain reveals link between AT-rich DNA binding and Okihiro syndrome”
Changes are numbered by the printed parent chain.

Target: T1, SALL4 ZFC4 WT (HT-SELEX) (Mus musculus, UniProt Q8BX22 870-940)
T1 sequence: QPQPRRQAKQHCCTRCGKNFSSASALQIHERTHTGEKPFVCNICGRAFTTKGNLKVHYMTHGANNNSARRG
Assay: HT-SELEX; high values mean tight binding
Conditions: protein: recombinant; vector His6-GST; dsDNA, one strand shown
Method in brief: (§1)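 Recombinant mouse SALL4 zinc finger cluster 4 (residues 870–940, 1 µg), purified, was mixed with library DNA (1.5 µg in the first cycle, 200 ng thereafter) in 100 µl of buffer containing 10 mM Tris–HCl pH 7.5, 50 mM NaCl, poly(dI-dC) and DTT, and left for 10 min at room temperature. Complexes were captured on Ni2+ beads, washed, amplified by PCR and reselected for up to 6 cycles in triplicate, after which MiSeq sequencing and a 6-mer scan followed. Binding signal is the read fraction of each canonical k-mer, given as fold change relative to the starting random library.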

Sequence | binding signal
GCGAAA | 0.363 ± 0.0241 fold-change vs cycle 0
CTCGGA | 0.396 ± 0.0242 fold-change vs cycle 0
CAACGA | 0.626 ± 0.036 fold-change vs cycle 0
GAATCA | 1.35 ± 0.0589 fold-change vs cycle 0
AAGGCA | 0.566 ± 0.0136 fold-change vs cycle 0
AGAGAT | 1.51 ± 0.0705 fold-change vs cycle 0
AGGAGC | 0.374 ± 0.0206 fold-change vs cycle 0
GATTCA | 1.35 ± 0.0551 fold-change vs cycle 0
CCCCTA | 0.489 ± 0.0364 fold-change vs cycle 0
TTCAAA | 1.81 ± 0.113 fold-change vs cycle 0
ACTCTC | 0.904 ± 0.0319 fold-change vs cycle 0
ATATAA | 4.98 ± 0.592 fold-change vs cycle 0
GGTGAC | 0.454 ± 0.0238 fold-change vs cycle 0
AGTGAT | 1.45 ± 0.0292 fold-change vs cycle 0
ATTCGA | 1.07 ± 0.0464 fold-change vs cycle 0
CGGTTC | 0.342 ± 0.0141 fold-change vs cycle 0
AGCACC | 0.328 ± 0.0258 fold-change vs cycle 0
AATCAC | 1.31 ± 0.0497 fold-change vs cycle 0
ATGATA | 2.72 ± 0.227 fold-change vs cycle 0
AGTTTG | 1.14 ± 0.0447 fold-change vs cycle 0

Sequence | binding signal
GAACGA | 0.753 ± 0.0422 fold-change vs cycle 0
GTTCAA | 1.2 ± 0.0638 fold-change vs cycle 0
GACTCA | 0.768 ± 0.0401 fold-change vs cycle 0
CTCCGA | 0.382 ± 0.00698 fold-change vs cycle 0
GGCTTA | 0.5567 ± 0.00529 fold-change vs cycle 0
CTACAG | 0.79 ± 0.0207 fold-change vs cycle 0
CACGTG | 0.391 ± 0.0518 fold-change vs cycle 0
CTCCCA | 0.474 ± 0.0284 fold-change vs cycle 0
TCAGCA | 0.676 ± 0.0405 fold-change vs cycle 0
ACTAAT | 2.16 ± 0.0523 fold-change vs cycle 0
GGTTAC | 0.891 ± 0.0455 fold-change vs cycle 0
AAAGAG | 1.26 ± 0.0407 fold-change vs cycle 0
ATGGTG | 0.792 ± 0.0243 fold-change vs cycle 0
CCTCGA | 0.415 ± 0.0275 fold-change vs cycle 0
AGTTAA | 1.95 ± 0.0954 fold-change vs cycle 0
TCCTAA | 1.43 ± 0.0908 fold-change vs cycle 0
AACATC | 1.26 ± 0.068 fold-change vs cycle 0
GAGATA | 1.52 ± 0.0868 fold-change vs cycle 0
CGAGTC | 0.379 ± 0.0123 fold-change vs cycle 0
TCGAAA | 0.999 ± 0.0813 fold-change vs cycle 0

Target: T2, SALL4 ZFC4 R900W (HT-SELEX) (Mus musculus, UniProt Q8BX22 870-940, R900W)
T2 sequence: T1 sequence with R31W
Assay: HT-SELEX; high values mean tight binding
Conditions: protein: recombinant; vector His6-GST; dsDNA, one strand shown
Method in brief: as §1

Sequence | binding signal
GCGAAA | 0.395 ± 0.00888 fold-change vs cycle 0
CTCGGA | 0.468 ± 0.0145 fold-change vs cycle 0
CAACGA | 0.7439 ± 0.00396 fold-change vs cycle 0
GAATCA | 1.45 ± 0.0456 fold-change vs cycle 0
AAGGCA | 0.683 ± 0.00728 fold-change vs cycle 0
AGAGAT | 1.65 ± 0.139 fold-change vs cycle 0
AGGAGC | 0.46 ± 0.0185 fold-change vs cycle 0
GATTCA | 1.38 ± 0.0852 fold-change vs cycle 0
CCCCTA | 0.584 ± 0.015 fold-change vs cycle 0
TTCAAA | 1.83 ± 0.0928 fold-change vs cycle 0
ACTCTC | 1.05 ± 0.0292 fold-change vs cycle 0
ATATAA | 2.65 ± 0.229 fold-change vs cycle 0
GGTGAC | 0.526 ± 0.0318 fold-change vs cycle 0
AGTGAT | 1.59 ± 0.0395 fold-change vs cycle 0
ATTCGA | 1.15 ± 0.0515 fold-change vs cycle 0
CGGTTC | 0.423 ± 0.038 fold-change vs cycle 0
AGCACC | 0.375 ± 0.0109 fold-change vs cycle 0
AATCAC | 1.46 ± 0.03 fold-change vs cycle 0
ATGATA | 2.14 ± 0.0867 fold-change vs cycle 0
AGTTTG | 1.23 ± 0.039 fold-change vs cycle 0

Sequence | binding signal
GAACGA | 0.856 ± 0.0556 fold-change vs cycle 0
GTTCAA | 1.34 ± 0.0679 fold-change vs cycle 0
GACTCA | 0.889 ± 0.022 fold-change vs cycle 0
CTCCGA | 0.433 ± 0.0122 fold-change vs cycle 0
GGCTTA | 0.656 ± 0.0181 fold-change vs cycle 0
CTACAG | 0.894 ± 0.0405 fold-change vs cycle 0
CACGTG | 0.459 ± 0.0227 fold-change vs cycle 0
CTCCCA | 0.569 ± 0.0121 fold-change vs cycle 0
TCAGCA | 0.74 ± 0.0606 fold-change vs cycle 0
ACTAAT | 2.13 ± 0.102 fold-change vs cycle 0
GGTTAC | 1.05 ± 0.0396 fold-change vs cycle 0
AAAGAG | 1.46 ± 0.0773 fold-change vs cycle 0
ATGGTG | 0.882 ± 0.0384 fold-change vs cycle 0
CCTCGA | 0.51 ± 0.0259 fold-change vs cycle 0
AGTTAA | 2.13 ± 0.114 fold-change vs cycle 0
TCCTAA | 1.56 ± 0.119 fold-change vs cycle 0
AACATC | 1.37 ± 0.098 fold-change vs cycle 0
GAGATA | 1.54 ± 0.105 fold-change vs cycle 0
CGAGTC | 0.4362 ± 0.00406 fold-change vs cycle 0
TCGAAA | 1.02 ± 0.0328 fold-change vs cycle 0

Target: T3, SALL4 ZFC4 G921D (HT-SELEX) (Mus musculus, UniProt Q8BX22 870-940, G921D)
T3 sequence: T1 sequence with G52D
Assay: HT-SELEX; high values mean tight binding
Conditions: protein: recombinant; vector His6-GST; dsDNA, one strand shown
Method in brief: as §1

Sequence | binding signal
GCGAAA | 0.534 ± 0.0715 fold-change vs cycle 0
CTCGGA | 0.589 ± 0.0706 fold-change vs cycle 0
CAACGA | 0.81 ± 0.0225 fold-change vs cycle 0
GAATCA | 1.38 ± 0.0555 fold-change vs cycle 0
AAGGCA | 0.777 ± 0.0437 fold-change vs cycle 0
AGAGAT | 1.53 ± 0.135 fold-change vs cycle 0
AGGAGC | 0.595 ± 0.0548 fold-change vs cycle 0
GATTCA | 1.33 ± 0.0688 fold-change vs cycle 0
CCCCTA | 0.638 ± 0.0291 fold-change vs cycle 0
TTCAAA | 1.66 ± 0.161 fold-change vs cycle 0
ACTCTC | 1.07 ± 0.0307 fold-change vs cycle 0
ATATAA | 2.24 ± 0.302 fold-change vs cycle 0
GGTGAC | 0.642 ± 0.0609 fold-change vs cycle 0
AGTGAT | 1.53 ± 0.097 fold-change vs cycle 0
ATTCGA | 1.2 ± 0.0363 fold-change vs cycle 0
CGGTTC | 0.53 ± 0.0844 fold-change vs cycle 0
AGCACC | 0.521 ± 0.0558 fold-change vs cycle 0
AATCAC | 1.42 ± 0.0791 fold-change vs cycle 0
ATGATA | 1.86 ± 0.153 fold-change vs cycle 0
AGTTTG | 1.22 ± 0.0352 fold-change vs cycle 0

Sequence | binding signal
GAACGA | 0.9 ± 0.0297 fold-change vs cycle 0
GTTCAA | 1.3 ± 0.0535 fold-change vs cycle 0
GACTCA | 0.937 ± 0.0191 fold-change vs cycle 0
CTCCGA | 0.589 ± 0.0734 fold-change vs cycle 0
GGCTTA | 0.763 ± 0.0358 fold-change vs cycle 0
CTACAG | 0.94 ± 0.015 fold-change vs cycle 0
CACGTG | 0.562 ± 0.0574 fold-change vs cycle 0
CTCCCA | 0.655 ± 0.0274 fold-change vs cycle 0
TCAGCA | 0.841 ± 0.0603 fold-change vs cycle 0
ACTAAT | 1.86 ± 0.174 fold-change vs cycle 0
GGTTAC | 1.01 ± 0.0443 fold-change vs cycle 0
AAAGAG | 1.33 ± 0.0951 fold-change vs cycle 0
ATGGTG | 0.941 ± 0.0443 fold-change vs cycle 0
CCTCGA | 0.594 ± 0.0635 fold-change vs cycle 0
AGTTAA | 1.84 ± 0.201 fold-change vs cycle 0
TCCTAA | 1.46 ± 0.14 fold-change vs cycle 0
AACATC | 1.34 ± 0.101 fold-change vs cycle 0
GAGATA | 1.45 ± 0.133 fold-change vs cycle 0
CGAGTC | 0.578 ± 0.0547 fold-change vs cycle 0
TCGAAA | 1.06 ± 0.0355 fold-change vs cycle 0
